Screening data deposited in PubChem BioAssay by National Center for Advancing Translational Sciences (NCATS).
FLuc modulator: qHTS profiling assay for firefly luciferase inhibitor/activator using purifed enzyme and Km concentrations of substrates (counterscreen for miR-21 project) | Luciferin 4-monooxygenase (Photinus pyralis), P08659 | purified FLuc, Km substrates, luminescence inhibition | Potency, µM (series often up to 57.5 µM), usual class: inhibitors | 360,000 tested, 6.9% active | AID 588342, 2011; note: nearly all actives have a fitted effect of over 55% in size
Target sequence (P08659 whole entry, looked up): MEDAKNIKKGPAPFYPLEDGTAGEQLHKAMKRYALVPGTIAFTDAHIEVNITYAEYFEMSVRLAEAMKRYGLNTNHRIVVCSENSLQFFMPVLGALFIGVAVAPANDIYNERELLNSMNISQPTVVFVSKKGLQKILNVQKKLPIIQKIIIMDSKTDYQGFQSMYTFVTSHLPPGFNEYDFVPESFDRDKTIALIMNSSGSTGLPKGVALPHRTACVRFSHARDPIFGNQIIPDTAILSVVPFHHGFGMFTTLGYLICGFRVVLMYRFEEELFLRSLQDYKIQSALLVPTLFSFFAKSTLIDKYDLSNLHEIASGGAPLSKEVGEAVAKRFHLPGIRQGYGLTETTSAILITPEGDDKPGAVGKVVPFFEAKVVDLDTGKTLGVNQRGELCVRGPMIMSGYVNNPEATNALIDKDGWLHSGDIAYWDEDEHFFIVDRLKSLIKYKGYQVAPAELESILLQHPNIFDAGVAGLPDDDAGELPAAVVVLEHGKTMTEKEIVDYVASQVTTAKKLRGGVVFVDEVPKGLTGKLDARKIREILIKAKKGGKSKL
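Purified P. pyralis luciferase (10nM final) with 10uM D-luciferin and 10uM ATP (Km levels) in 50mM Tris acetate pH 7.5, 10mM Mg acetate, 0.01% Tween-20, 0.05% BSA; qHTS 6-point titration, ~60 µM downward; luminescence read.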
ELG1 genotoxic: qHTS screen for small molecules that induce genotoxicity in human embryonic kidney (HEK293T) cells expressing luciferase-tagged ELG1. HEK293T ELG1-luciferase reporter, luminescence, 16 h. Potency, µM (top dose mostly 46 µM), hits mostly activators. 330,000 tested, 1.3% active. AID 504466, 2011; note: nearly all actives have a fitted effect of over 60% in size
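16 hr compound incubation (37 °C, 5% CO2) of HEK293T cells carrying luciferase-tagged ELG1; luciferase then measured by ONE-Glo luminescence after 30 min at RT.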
SMN2 splice up: qHTS Assay for Enhancers of SMN2 Splice Variant Expression; 210,000 tested, 2.8% active; Potency, µM (top dose mostly 46.1 µM), usual class: activators; HEK293 SMN2-luciferase splicing reporter, luminescence, 30-36 h; note: nearly all actives have a fitted effect of over 55% in size
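HEK293 cells carry an SMN2 […]–luciferase reporter in which exon 7 inclusion puts luciferase in frame. Cells were plated 10-12 h before compound addition, then incubated 30-36 h at 37C. ONE-Glo luminescence was read; sodium butyrate at 4.5 mM final served as control.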
NPC1 prom act: qHTS Assay for NPC1 Promoter Activators | 320,000 tested, 2.4% active | Huh7 NPC1 promoter luciferase reporter, 24 h | Potency, µM (highest dose often 9.22 µM), actives largely listed as activators; note: nearly all actives have a fitted effect of over 60% in size
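Readout is luciferase luminescence, reflecting NPC1 promoter activation in stably transfected Huh7 cells after 24 h compound exposure at 37 °C in reduced-serum medium with 10% FBS.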
ELG1 DNA repair: qHTS screen for small molecules that inhibit ELG1-dependent DNA repair in human embryonic kidney (HEK293T) cells expressing luciferase-tagged ELG1 | HEK293T ELG1-luciferase reporter, luminescence, 16 h; DNA damage induced by 5-fluorouridine | Potency, µM (doses to about 46.1 µM), actives largely listed as inhibitors | 330,000 tested, 2.3% active | AID 504467, 2011; note: nearly all actives have a fitted effect of over 55% in size
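In this reporter screen, reduction of luminescence relative to DMSO vehicle indicated activity. Compounds and 5-fluorouridine were added together to 2,000 cells per well, incubated for 16 hr at 37 °C, then developed with ONE-Glo.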
Rab9 prom act: qHTS Assay for Rab9 Promoter Activators; Huh7 Rab9 promoter-luciferase reporter, luminescence, 24 h; Potency, µM (titrated, usually from 9.22 µM), hits mostly activators; 320,000 tested, 2.8% active; note: nearly all actives have a fitted effect of over 60% in size
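Cell-based reporter: Huh7 stable for Rab9 promoter-driven luciferase, plated in reduced-serum medium with 10% FBS at 1500 cells/well, compound-treated 24 h at 37 °C, luminescence read after 10 min reagent.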
A number is an active result; [ ] = another dose, or the depositor's remark. Rows were chosen to be rich in hits. Some 9.4% of all compounds tested hit in one or more screens of this group. Calls come from the whole dose curve; as a rule, active = well fitted curve in the direction sought with a large enough effect; inconclusive = small, poorly fitted or top-dose-only effect, or another doubt; inactive = no such curve, though single readings can be large; an effect the other way counts as inactive or inconclusive.

For COc1ccc(/C=C2\SC(=S)N(CCC(=O)N3CCCCC3)C2=O)cc1 the results were FLuc modulator inconclusive, ELG1 genotoxic inactive, NPC1 prom act inactive, ELG1 DNA repair inactive and Rab9 prom act inactive.
For CC(C)(C)OC(=O)N/N=C\c1ccc[nH]1 the results were FLuc modulator 19µM, ELG1 genotoxic inactive, SMN2 splice up inactive, NPC1 prom act inactive, ELG1 DNA repair inconclusive and Rab9 prom act inconclusive.
Screening CCCCN(C(=O)Cc1cccs1)c1nnc(-c2cccnc2)s1 returned FLuc modulator 19µM, ELG1 genotoxic inactive, SMN2 splice up 20µM, NPC1 prom act inconclusive, ELG1 DNA repair inconclusive and Rab9 prom act inactive.
O=[N+]([O-])c1ccc(-n2cnc3ccccc32)c([N+](=O)[O-])c1 was read as FLuc modulator inactive, ELG1 genotoxic inactive, NPC1 prom act inactive, ELG1 DNA repair 23.1µM and Rab9 prom act inactive.
Screening CCOC(=O)N1CCC(NC(=O)c2cc(-c3ccc(OC)cc3)nc3ccccc23)CC1 returned FLuc modulator 4.78µM, ELG1 genotoxic inactive, NPC1 prom act inactive, ELG1 DNA repair inactive and Rab9 prom act inactive.
For COC(=O)N1CCC[C@@]2(CCN(Cc3cc(C(F)(F)F)cc(C(F)(F)F)c3)C2)C1 the results were SMN2 splice up inactive.
`COc1ccnc(Oc2ccccc2)c1C(=O)N/C=N/OCc1ccc(F)cc1Cl` gave FLuc modulator inactive, ELG1 genotoxic inactive, SMN2 splice up inactive, NPC1 prom act inactive, ELG1 DNA repair 18.4µM and Rab9 prom act inactive.
`O=c1/c(=C/c2ccc([N+](=O)[O-])cc2)sc2n1CCCN=2` gave FLuc modulator inconclusive, ELG1 genotoxic inconclusive, SMN2 splice up inactive, NPC1 prom act 2.82µM, ELG1 DNA repair inconclusive and Rab9 prom act 3.55µM.
O=C(Nc1ccc([N+](=O)[O-])cc1)c1ccccc1F was read as FLuc modulator inconclusive, ELG1 genotoxic inactive, SMN2 splice up 16µM, NPC1 prom act inconclusive, ELG1 DNA repair inconclusive and Rab9 prom act 2.8µM.
CC(C)c1ccc(-c2c(C#N)c(N)nc(SCC(=O)N3CCCCCC3)c2C#N)cc1 was read as FLuc modulator inactive, ELG1 genotoxic inactive, SMN2 splice up inactive, NPC1 prom act inactive, ELG1 DNA repair inconclusive and Rab9 prom act inactive.
For COc1cccc(/C=C2\SC(=S)N(CCCC(=O)Nc3ccc(C(=O)O)cc3)C2=O)c1 the results were FLuc modulator 21.3µM, ELG1 genotoxic inactive, NPC1 prom act inactive, ELG1 DNA repair inactive and Rab9 prom act inactive.
For COc1ccc(OC)c(CNC(=O)C2CCN(c3nc4ccccc4nc3C(F)(F)F)CC2)c1 the results were FLuc modulator inactive.
Screening O=C(N/N=C/c1ccccc1Cl)c1cccc(F)c1 returned FLuc modulator 4.8µM, ELG1 genotoxic inconclusive, SMN2 splice up 22µM, NPC1 prom act 2.5µM, ELG1 DNA repair inconclusive and Rab9 prom act 2µM.
For COc1cc(/C=N/N=C/c2cc(OC)c(O)c(OC)c2)cc(OC)c1O the results were FLuc modulator 16.9µM, ELG1 genotoxic inactive, SMN2 splice up inactive, NPC1 prom act inactive, ELG1 DNA repair inactive and Rab9 prom act inactive.
Screening CCC(=O)Nc1ccc2nc(C3CC3)n(Cc3ccc(C(C)(C)C)cc3)c(=O)c2c1 returned FLuc modulator 1.5µM, ELG1 genotoxic 1.6µM, NPC1 prom act 0.32µM, ELG1 DNA repair inconclusive and Rab9 prom act inconclusive.
`COc1ccccc1CCNC(=O)C(=O)NCC(c1ccco1)S(=O)(=O)c1ccc(F)cc1` (configuration not stated) gave FLuc modulator inactive.
COc1cc(C(=O)Nc2sc3c(c2C(=O)O)CCC3)cc(OC)c1OC was read as FLuc modulator inactive, ELG1 genotoxic inactive, NPC1 prom act inactive, ELG1 DNA repair inactive and Rab9 prom act inactive.
Oc1ccc(Cl)cc1C=Nc1cnc2ccccc2c1 was read as SMN2 splice up inactive[9.22 µM].
Screening Cc1csc2ncc(C(=O)Nc3ccccc3Cl)c(=O)n12 returned FLuc modulator inactive, ELG1 genotoxic inconclusive, NPC1 prom act inconclusive, ELG1 DNA repair inconclusive and Rab9 prom act 3.2µM.
`Cc1ccc(CN2CCSc3ccc(C(=O)Nc4ccc(F)cc4F)cc32)cc1` gave FLuc modulator inactive and SMN2 splice up inconclusive.
O=C(COC(=O)c1cccc(NC(=O)c2ccco2)c1)c1ccc(Br)cc1 was read as FLuc modulator 1.69µM, ELG1 genotoxic inactive, SMN2 splice up inactive, NPC1 prom act inconclusive, ELG1 DNA repair inactive and Rab9 prom act inconclusive.
Cn1c(CSc2nc3ccccc3s2)n[nH]c1=S was read as FLuc modulator inactive, ELG1 genotoxic inactive, SMN2 splice up inactive, NPC1 prom act inactive, ELG1 DNA repair inconclusive and Rab9 prom act inactive.
Cc1cc(C)nc(Nc2n[nH]c(-c3ccc(C(C)(C)C)cc3)n2)n1 was read as FLuc modulator 1.7µM, ELG1 genotoxic inactive, SMN2 splice up inactive, NPC1 prom act inactive, ELG1 DNA repair inactive and Rab9 prom act inactive.
C[C@H](Cc1ccccc1)Nc1ncnc2c1ncn2[C@@H]1O[C@H](CO)[C@H](O)[C@H]1O was read as SMN2 splice up inactive.
For O=C(CSc1ccc(-c2ccccc2)nn1)c1ccccc1 the results were FLuc modulator 17µM, ELG1 genotoxic inconclusive, SMN2 splice up inconclusive, NPC1 prom act inconclusive, ELG1 DNA repair inconclusive and Rab9 prom act inconclusive.
Screening CCCCCCCN returned SMN2 splice up inactive.
COc1ccc(NC(=S)Nc2ccc(OC)cc2OC)c(OC)c1 was read as FLuc modulator inactive, ELG1 genotoxic inactive, SMN2 splice up inactive, NPC1 prom act inactive, ELG1 DNA repair inactive and Rab9 prom act inactive.
Screening CCCn1c2ccccc2c2cnn(CC(=O)Nc3cc(OC)c(OC)c(OC)c3)c(=O)c21 returned FLuc modulator inactive.
Cc1ccc(-n2cnc3cc(C(=O)NCc4ccc(F)cc4)ccc32)c(C)c1 was read as FLuc modulator inactive.
Screening O=C(Nc1scc(-c2ccccc2)c1C(=O)O)c1ccccc1F returned FLuc modulator 27µM, ELG1 genotoxic inactive, NPC1 prom act inactive, ELG1 DNA repair inconclusive and Rab9 prom act inactive.
Screening OC(c1nc2ccccc2[nH]1)C(O)c1nc2ccccc2[nH]1 (configuration not stated) returned FLuc modulator inactive, ELG1 genotoxic inactive, NPC1 prom act inactive, ELG1 DNA repair inactive and Rab9 prom act inactive.
